# Screens (PubChem)
# esBAF inh: Bmi1 luciferase reporter increase in mESCs, primary screen, esBAF inhibitor project, mouse ES cells, Bmi1 luciferase knock-in, single point; hit rate 2% among 350,000; 24 h; 100% = twice the neutral-well signal; AID 602393, 2012; reporter increase, % at 12.5 µM; in the data active = activation above about 40%; inconclusive = no clear call, values can overlap the other calls;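 also: 0% = median of the plate's neutral control wells and 100% = double that signal; a rise in the Bmi1 reporter signal indicates esBAF inhibition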
# TRPM1 prom inh: inhibitors of MITF-dependent TRPM1 promoter reporter, primary screen, cell-based, SK-MEL-5, single point, luciferase. SK-MEL-5 TRPM1 promoter luciferase, 24 h. AID 488899, 2010. hit rate 0.83% among 330,000. inhibition, % at 12.5 µM;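 active = mean inhibition across replicates of 60% or more, whatever share of single replicates reaches that level; inconclusive = some that reach 60%, reason not given; inactive = mean inhibition across replicates below 60%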
# PAX8 reporter: inhibitors of PAX8-driven TPO luciferase reporter, primary screen, RMG-I cells, single concentration. hit rate 1.2% among 360,000. SteadyGlo, 24 h. inhibition, % at 12.6 µM;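 active = mean replicate inhibition at least 60% with every replicate also reaching 60%; inconclusive = only one of the two criteria is met; inactive = mean below 60% and not all replicates reaching 60%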;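 also: luciferase light reporting Pax8 driven TPO promoter activity; plate controls were median of neutral control wells for no effect and mitoxantrone controls for full effect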
# MITF act: activators of MITF-driven TRPM1 promoter reporter, primary screen, cell-based, SK-MEL-5, luciferase, single point. SK-MEL-5 TRPM1-promoter luciferase, 24 h; % of positive control, neutral wells = 0. activation, % at 12.5 µM. hit rate 0.75% among 300,000. AID 588334, 2011;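 active = mean activation of at least 80% with every replicate also reaching 80%; inconclusive = mean reaches 80% but some replicate falls short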;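 also: 0% = neutral control wells and 100% = parthenolide positive control wells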
# EWS-Fli inh: EWS/Fli-driven NR0B1 reporter inhibitors, primary screen, A673 cells, NR0B1 luciferase, luminescence, MLPCN library. inhibition, % at 12.6 µM. hit rate 0.67% among 350,000. viability-normalised;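 active = mean inhibition of at least 50% after viability correction, with every replicate also passing that limit; inconclusive = mean reaches 50% but only one of two replicates passes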;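 also: firefly luciferase signal divided by Alamar Blue viability fluorescence both relative to DMSO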
# Wnt bcat act: Wnt/beta-catenin pathway activators, primary screen, cell-based, plate reader, single point | AID 743398, 2014 | activation, % at 9.35 µM | hit rate 1.2% among 300,000 | Wnt/beta-catenin reporter cell assay, activator; in the data active = activation above about 30%, passing the limit was not always enough; inconclusive = no clear call, values can overlap the other calls;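 also: 0% = neutral control wells and 100% = positive control wells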
# * = called active by the depositor; ? = inconclusive; . = no result given. Sampled rows, rich in hits. Any-hit rate of the full collection: about 4%.
SMILES,esBAF inh,TRPM1 prom inh,PAX8 reporter,MITF act,EWS-Fli inh,Wnt bcat act
CC(=Nc1ccc(C)c(C)c1)C1=C(O)CSC1=O,51.3*,-120.1,.,132.0*,.,.
Nc1c2c(nc3ccccc13)CCCC2,-3.9,-10.0,-1.7,9.1,-9.6,-2.9
O=C(c1ccc2c3n(nc2c1)-c1ccc(Cl)cc1CO3)N1CCOCC1,73.2*,-128.1,-177.4,125.8*,-169.8,33.4*
Cc1cccc2nc3ccccc3nc12,1.4,7.6,5.9,-7.8,-14.2,0.3
O=C(c1cc(COc2ccc(-n3cncn3)cc2)on1)N1CCCC1,8.8,3.4,-2.9,-3.9,-14.3,1.1
C[C@@H]1CCCCO[C@@H](CN(C)C(=O)Nc2cccc3ccccc23)[C@H](C)CN([C@H](C)CO)C(=O)c2cc(NC(=O)c3ccncc3)ccc2O1,4.7,.,58.5,.,28.3,.
CC[C@@]1(O)C(=O)OCc2c1cc1n(c2=O)Cc2cc3c(N)cccc3nc2-1,-74.2,80.3*,99.3*,-80.4,?,-17.9
CCOc1ccc2nc3cc(N=Nc4ccc(N)nc4N)ccc3c(N)c2c1,.,72.8*,.,-73.6,.,.
CC(C)(C)c1ccc(-c2nnc(NC(=O)c3ccccc3)s2)cc1,49.3*,-53.2,.,57.1,.,.
CC(C)(C)c1ccc(-c2cn(-c3ccc(Br)cc3)c3[n+]2CCCS3)cc1,.,90.3*,95.3*,-88.8,39.2,-24.2
C[C@@H]1CN([C@@H](C)CO)C(=O)Cc2cc(NS(=O)(=O)c3ccc(F)cc3)ccc2O[C@H]1CN(C)S(=O)(=O)c1ccccc1,1.6,.,.,.,20.6,.
CC1=CC(=C2C(=O)c3ccccc3C2=O)C=C(C)N1Cc1ccco1,.,-44.7,-17.6,40.5,-96.7,50.8*
Cc1ccc2cc(NC(=O)c3ccccc3)ccc2n1,2.5,-38.7,-67.1,48.8,-48.7,40.2*
Cc1ccc(C2=N/C(=C/N3CCOCC3)C(=O)O2)cc1,52.2*,-82.9,.,91.9*,.,.
Cc1ccccc1NC1=C/C(=N\S(=O)(=O)c2ccc(C(=O)O)cc2)c2ccccc2C1=O,2.5,22.3,3.6,-21.2,-20.9,1.3
C=CCOc1ccccc1/C=N/NC(=O)c1ccc(Cl)cc1Cl,-2.0,-1.4,-40.0,1.6,.,1.5
C[C@H]1CN([C@@H](C)CO)C(=O)Cc2cc(NC(=O)C3CC3)ccc2O[C@@H]1CN(C)Cc1ccc(-c2ccccc2)cc1,-5.5,.,103.2*,.,-7.0,.
COc1ccc(-c2ccc(NC(=O)c3ccc(Br)o3)cc2)nn1,26.7,-94.7,-136.5,97.6*,-77.3,30.9*
CCc1ccc(NC(=O)c2cc(Br)ccc2Br)cc1,.,.,4.3,.,-13.0,0.3
O=C(N/N=C/c1ccc2cccc(OCc3ccccc3)c2n1)c1ccc(Br)cc1,.,0.3,17.2,0.5,.,2.2
COc1ccc2c3c(n(C)c2c1)[C@H](CO)N(C(=O)c1ccc(F)cc1)CC31CCN(C(=O)c2ccc(F)cc2)CC1,.,.,.,.,16.4,.
CC(=O)Nc1ccc2nc(-c3ccco3)[nH]c2c1,.,-27.6,-27.0,27.5,-31.0,3.0
COc1ccc(NC(=O)COC(=O)C23CC4CC(CC(O)(C4)C2)C3)cc1Cl,9.9,-79.1,-98.6,85.7*,-4.6,39.4*
Cc1ccc(C2=N/C(=C\N3CCCCC3)C(=O)O2)cc1,35.7,-84.4,-204.7,?,.,62.8*
O=C(O)c1ccc(-c2cccc(Cl)c2)o1,-5.3,-7.2,.,6.5,.,.
SMILES,esBAF inh,TRPM1 prom inh,PAX8 reporter,MITF act,EWS-Fli inh,Wnt bcat act
Cc1noc(C)c1NC(=O)Nc1ccc2c(c1)C(=O)N([C@H](C)CO)C[C@H](C)[C@H](CN(C)S(=O)(=O)c1ccccc1)OCCCC[C@@H](C)O2,-2.6,.,-19.2,.,-4.3,.
COc1ccc(S(=O)(=O)CCC(=O)NC2CCCCC2)cc1,4.1,-0.8,.,-0.4,.,-7.5
CCOc1cccc(C(=O)Nc2ccc(N(CC)CC)cc2)c1,43.6*,-37.3,.,36.9,.,.
N#C/C(=C\c1cccn1-c1ccccc1)C(=O)NC1CCCCC1,12.3,13.6,20.8,-14.0,61.9*,-5.0
CC(=O)c1ccc(OCc2cc(C(=O)N(C)Cc3ncc(C)[nH]3)no2)cc1,1.3,9.0,10.4,-7.8,.,-3.1
COC(=O)C1=C(C)N(Cc2cccc(C(F)(F)F)c2)C(=NCc2ccc(C(F)(F)F)cc2)NC1c1ccccc1 (centres undefined),.,.,18.5,.,51.6*,-21.4
CCC(CO)Nc1ccn2nc(-c3cccs3)cc2n1 (centres undefined),55.2*,.,-177.1,.,-86.7,2.4
Cc1noc(C)c1S(=O)(=O)Nc1ccc2c(c1)C(=O)N([C@@H](C)CO)C[C@@H](C)[C@@H](CN(C)Cc1ccc(Cl)c(Cl)c1)OCCCC[C@@H](C)O2,2.7,.,64.9*,.,13.7,.
O=C(COc1ccc(Br)cc1CO)Nc1ccccc1F,33.4,-103.4,.,102.4*,.,1.6
O=c1oc(CCCO)cc2ccc(C#Cc3cccnc3)cc12,30.4,-48.4,-129.5,45.9,-101.4,21.9
CC(C)NC(=O)N(C)C[C@@H]1Oc2cc(C#Cc3ccc(F)cc3)ccc2S(=O)(=O)N([C@@H](C)CO)C[C@H]1C,2.3,.,.,.,11.0,.
O=C(Cn1ncc(Cl)c(Cl)c1=O)Nc1ccc2c(c1)OCO2,8.6,78.7*,89.4*,-78.1,48.9,-25.8
CCCNC(=O)Nc1ccc2c(c1)C(=O)N(C)C[C@H](OC)[C@H](C)CN(Cc1ccc(-c3ccccn3)cc1)[C@@H](C)CO2,-5.4,.,.,.,1.9,.
CC(C)c1ccc(NC(=O)c2ccccc2NC(=O)C2CC=CCC2C(=O)O)cc1 (centres undefined),51.3*,-57.2,-172.9,46.7,.,14.7
CC(/C=C/c1ccccc1)=N\NC(N)=S,50.1*,-9.3,-5.9,.,.,27.5
Cc1cccc(NC(=O)COc2ccc3oc4c(c3c2)CCCC4)n1,16.9,-18.1,.,18.8,.,1.6
COc1ccccc1NC(=O)Nc1ccc2c(c1)nnn2C,.,-59.9,.,64.3,.,.
